High-throughput results deposited in PubChem BioAssay by National Center for Advancing Translational Sciences (NCATS).
Tau fluor cs – counter-screen for tau fibril formation inhibitors; tau K18 P301L Alexa594 fluorescence, heparin fibrillization; 280,000 compounds, 0.93% hits; Potency, µM (top dose mostly 57.7 µM), inactives show at the highest dose activity change, negative = decrease; AID 1463; further: on the % scale 0 is the no-effect control and ±100 the full control effect; nearly all actives have a fitted effect of over 55% in size
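Human K18 P301L tau (15 uM unlabeled plus 0.24 uM Alexa 594-labeled, final) in 100 mM sodium acetate pH 7 was mixed with compound and 20 uM heparin and incubated 6 hr at 37 C.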
HttQ103 aggreg – reduces HttQ103-GFP aggregates in PC12 cells; PC12 HttQ103-GFP aggregates, Acumen cytometry, 40 h; Potency, µM (top dose mostly 46.1 µM), without a hit: top-dose activity change, negative = inhibition, actives largely listed as inhibitors; 220,000 compounds, 1.1% hits; further: on the % scale 0 is the no-effect control and ±100 the full control effect; nearly all actives have a fitted effect of over 60% in size
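PC12/HTTQ103-GFP, ecdysone-inducible; teb 100 nM; cpd qHTS titration; GFP aggregates read on laser cytometer, Ex 488/Em 500-530 nm.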
Tau fibril ThT – blocks human tau fibril formation measured by thioflavin T | recombinant tau K18 P301L (four-repeat tau fragment), heparin-induced fibrillization, ThT fluorescence | P10636 | Potency, µM (titrated, usually from 57.4 µM), for inactives: at the highest dose activity, negative = inhibition, most hits filed as inhibitors | 270,000 compounds, 2.1% hits; further: on the % scale 0 is the no-effect control and ±100 the full control effect; nearly all actives have a fitted effect of over 55% in size
Target sequence (P10636 561-689 P618L limits assumed): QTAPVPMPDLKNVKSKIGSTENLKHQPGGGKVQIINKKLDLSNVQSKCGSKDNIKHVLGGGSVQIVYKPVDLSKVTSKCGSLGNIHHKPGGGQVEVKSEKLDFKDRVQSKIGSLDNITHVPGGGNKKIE
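K18 P301L tau (15 uM + 0.24 uM Alexa 594-tagged), heparin 20 uM, NaOAc pH 7, 6 h 37 C; ThT 30 uM, 1 h RT, ex 450/em 510 nm.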
Tau FP inhib – tau fibrillization inhibition (FP). P10636. K18 P301L tau heparin fibrillization, Alexa594 FP, 6 h. Potency, µM (doses to about 57.7 µM), inactives show at the top dose activity, negative = inhibition, hits mostly inhibitors. 280,000 compounds, 0.39% hits; further: on the % scale 0 is the no-effect control and ±100 the full control effect; nearly all actives have a fitted effect of over 55% in size
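Recombinant K18 P301L […], labeled with Alexa 594 at 0.24 uM over 15 uM unlabeled; heparin inducer 20 uM final; 37 C, 6 hr; FP endpoint.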
HTT ATP protect – protects HTT-Q103 PC12 cells, measured by ATP. PC12 HTT-Q103 induced, cytoprotection, ATP luminescence, 40 h. Potency, µM (top dose mostly 56.4 µM), without a hit: cytoprotection (ATP increase), actives largely listed as activators. 230,000 compounds, 0.14% hits. AID 1471; further: % of control where 0% means no effect; nearly all actives have a fitted effect of over 45% in size
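Compounds added alongside 100 nM tebufenozide, which induces toxic Q103 huntingtin exon 1-GFP in stable PC12 cells; surviving cells quantified by luminescent ATP measurement. Medium: phenol red-free DMEM, 5% equine and 5% calf serum.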
* hit, by the source's call; u = inconclusive; x = no result shown; [ ] = another dose, or the depositor's remark. Rows were chosen to be rich in hits. Some 3.7% of all compounds tested hit in one or more screens of this group. The call rests on the fitted dose curve; in most records, active means well fitted curve in the direction sought with a large enough effect; inconclusive means small, poorly fitted or top-dose-only effect, or another doubt; inactive means no such curve, though single readings can be large; an effect the other way counts as inactive or inconclusive. Potency means the concentration at half of the fitted maximal effect.

SMILES | Tau fluor cs | HttQ103 aggreg | Tau fibril ThT | Tau FP inhib | HTT ATP protect
Cc1ccccc1Nc1nc(NCc2ccco2)c2ccccc2n1 | u | u | u | 13.2% | -149.8%
CNc1ccc(Br)cc(C(=O)/C=C/c2cccc(OC)c2OC)c1=O | u | u | 14.1µM* | u | -19.8%[10 µM]
COc1ccccc1NC(=O)c1sc2nc(-c3ccco3)ccc2c1N | u | 21.2% | u | 8.6% | 0.0%[0.074 µM]
CCOc1cc(CNc2ccc(O)cc2)cc(Br)c1OCc1ccccc1F | 12.6µM*[quencher] | 13.1% | 25.1µM* | u | 6.7%[10 µM]
COc1ccc2nc3ccccc3nc2c1N | u | 31.1%[9.22 µM] | 10µM* | u | -24.8%[10 µM]
Cc1cc(NS(=O)(=O)c2ccc(Nc3nc(-c4ccc(O)cc4)cs3)cc2)no1 | 1.5% | -2.2% | -2.8% | 9.3% | 28.3%[10 µM]
CN1CCc2nc3sc(C(=O)Nc4cccc(C#N)c4)c(N)c3cc2C1 | u | x | 12.6µM* | 3.2% | x
Cc1cccc(Nc2nc(N)c([N+](=O)[O-])c(NCc3ccccc3)n2)c1 | u | -18.5%[9.22 µM] | u | u | 7.6%[10 µM]
CCN1CCN(CCC2Oc3cc([N+](=O)[O-])ccc3NC2=O)CC1 (stereo unspecified) | -1.6% | 15.4% | -19.7% | 6.6% | -20.1%
c1ccc(Nc2nc(-c3ccoc3)nc3ccccc23)cc1 | x | x | x | x | -1.0%
O=[N+]([O-])c1cc(Cc2ccccc2)cc(C=Nc2ccc(N3CCOCC3)cc2)c1O | u | 11.0% | 10µM* | u | x
Clc1ccc(Nc2ccc(-n3ccnc3)nn2)cc1Cl | 12.6µM*[quencher] | -4.2% | 1.0% | u | -58.1%
COC(=O)c1ccc(N=Nc2ccccc2)cc1 | -10.3% | -13.5% | 14.1µM* | -1.4% | -9.0%[10 µM]
Cc1ccc(-c2c(CN3CCN(c4cc(Cl)ccc4C)CC3)csc2C)cc1 | -5.1% | x | -7.4% | 1.7% | x
CCOc1ccccc1-c1ccc(C(=O)O)s1 | -5.7%[126 µM] | x | -9.1%[126 µM] | -0.3%[126 µM] | x
Oc1c(Br)cc(Br)cc1C=NCc1ccccc1 | -11.7% | -9.3% | u | -7.9% | -15.9%
CCCC(=O)N1CCN(c2ccc(NC(=S)NC(=O)c3cccc(C)c3)cc2)CC1 | u | -31.9% | 8.91µM* | -4.3% | 15.1%[10 µM]
CSc1ccc(CNC(=O)c2ccccc2NC(=O)c2nsc3ccccc23)cc1 | -8.9% | x | 10.8% | u | x
COc1ccc(NCC(=O)N/N=C/C=C\c2ccccc2)cc1 | -4.0% | -3.2% | -0.2% | 2.8% | 0.9%[10 µM]
COC(=O)c1cc(NC(=O)Nc2cccc(Cl)c2)ccc1Cl | 7.94µM*[quencher] | u | u | 7.94µM* | 3.0%
O=C(O)/C=C\C(=O)Nc1ccc(N2CCN(c3ccc(Cl)c(Cl)c3)CC2)cc1 | u | 20.9%[9.22 µM] | 2.24µM* | u | -13.1%[10 µM]
CCCCCCCCCCCCCCCCOCCOCCOCCOCCOCCOCCOCCOCCOCCOCCOCCOCCOCCOCCOCCOCCOCCOCCOCCOCCO | x | u | x | x | -98.0%
CCOc1cc([N+](=O)[O-])c2nc(N)sc2c1 | -20.7% | 7.6%[9.22 µM] | 20µM* | 3.4% | -7.2%[10 µM]
CSc1cccc(Nc2cc(C(=O)NCCCN(Cc3ccccc3)C(C)C)c3ccccc3n2)c1 | 3.55µM*[quencher] | x | u | u | x
CCOc1cc(-c2cc(-c3ccccc3)nc(N)c2C#N)ccc1O | u | -10.8%[9.22 µM] | -23.1% | -12.6% | 0.8%
SMILES | Tau fluor cs | HttQ103 aggreg | Tau fibril ThT | Tau FP inhib | HTT ATP protect
COc1ccc2nc(NC(=O)c3nc(SCc4ccccc4F)ncc3Cl)sc2c1 | -12.6% | x | 0.5% | 3.9% | x
COc1cccc(CN(C(=O)Cc2c[nH]c3ccccc23)C(C(=O)NC2CCCCC2)c2ccc(C)o2)c1 (stereo unspecified) | -27.2% | 12.6µM* | -10.7% | u | 2.4%[10 µM]
Cc1cccc(N2C(=O)C(Cl)=C(Nc3c(C)n(C)n(-c4ccccc4)c3=O)C2=O)c1C | -17.0% | 14.5% | u | u | -3.1%
CCOC(=O)c1cnc2cc3c(cn2c1=O)CCCC3 | -4.3% | 18.1% | -0.4% | 6.4% | -11.8%
CCN(CC)c1ccc(/C=N\NC(=O)c2cccc3cc[nH]c23)cc1 | 14.1µM*[quencher] | -20.9%[9.22 µM] | 6.31µM* | -4.0% | -20.4%[10 µM]
CCN1C(=O)c2ccccc2Sc2ccc(NC(=O)Nc3cccc([N+](=O)[O-])c3C)cc21 | u | x | 0.7% | 15.8µM* | x
O=C(O)c1cccc(NC2=C(Cl)C(=O)c3ccccc3C2=O)c1 | 3.98µM*[quencher] | u | 2.82µM* | 25.1µM* | x
